Results published in PubChem BioAssay (EPA / NIEHS).
Records with an inconclusive call do not appear. Calls of active or inactive are those of the source. How the source made its calls: active means hit-call score of the fitted dose curve at least 0.9, where 1 is the maximum; inconclusive means response in the unintended direction; inactive means score below 0.9.

The compounds below were run on ABC Transporter (ABCB1), ABCB1 (gene 5243) (assay: CLD_ABCB1_48hr: CellzDirect (CLD) Gene Expression Assay for ABC Transporter (ABCB1) at 48 hours (AID 2283695);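 on AC50: potency for induction meaning increase of mRNA over DMSO vehicle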).
Protocol: CLD_48hr is a cell-based, multiplexed-readout assay that uses hepatocyte, a human liver primary cell, with measurements taken at 48 hours after chemical dosing in a 96-well plate.CLD_ABCB1_48hr is one of 16 assay component(s) measured or calculated from the CLD_48hr assay. It is designed to make measurements of mRNA induction, a form of inducible reporter, as detected with chemiluminescence signals by Quantitative Nuclease Protection Assay (qNPA) technology.Data from the assay component CLD_ABCB1_48hr was analyzed at the endpoint, CLD_ABCB1_48hr, in the positive analysis fitting direction relative to DMSO as the negative control and baseline of activity. Using a type of inducible reporter, gain-of-signal activity can be used to understand changes in the reporter gene as they relate to the gene ABCB1. Furthermore, this assay endpoint can be referred to as a primary readout. To generalize the intended target to other relatable targets, this assay endpoint is annotated to the transporter intended target family, where subfamily is ABC transporter.
Human hepatocyte cultures were treated daily for two consecutive days with fresh dosing solutions containing appropriate concentrations of the 320 ToxCast chemicals (chemical identities were blinded to CellzDirect and other ToxCast collaborators), vehicle control (0.2% DMSO), and positive control inducers as summarized in Table 1. Due to the large number of treatment groups and chemicals examined, the ToxCast chemicals were divided into two groups (spanning two independent cultures of hepatocytes from separate donor preparations (Hu778: ToxCast plates 1 and 2; Hu776: ToxCast plates 3 and 4). Each preparation of human hepatocyte cultures was treated with respective vehicle control, medium only control, set of six positive controls/reference chemicals for the five hepatic receptor pathways, and a subset of eight of the ToxCast chemicals (indoxacarb, pyrithiobac-sodium, norflurazon, cyhalofop-butyl, methomyl, thiram, acetochlor, and propiconazole). These replicate data, coupled with internal replicates designed within the blinded ToxCast chemical library, provided additional data to evaluate interindividual differences between hepatocyte preparations and their potential impact on chemical profiles.Cell morphology and integrity were evaluated using phase-contrast microscopy as an indicator of hepatocyte cell health (Tyson & Green, 1987). Cultures for each treatment group (i.e., media, vehicle [0.2% DMSO], positive control inducers [multiple concentrations], and the ToxCast chemicals [multiple concentrations]) were observed and cell morphology was assessed relative to vehicle control cultures at each harvest time point (0, 6, 24, or 48 h). […] Images were evaluated at the conclusion of the study to assess changes in cell integrity and account for the effects of chemical exposure on uncharacteristic changes in concentration-dependent gene expression profiles. The results from these determinations of apparent cytotoxicity were annotated (yes/no) alongside the corresponding qNPA data for reference.At the conclusion of each treatment period, hepatocyte cultures (96-well) were washed with 1 volume of HBSS, lysed by addition of 25 ul ArrayPlate lysis buffer (HTG, Tucson, AZ), and 70 ul/well of Denaturation Oil, denatured by incubation at 95C for 10 min, and frozen at approximately -70C until analysis by nuclease protection assay (qNPA) (Roberts et al., 2007). For qNPA analysis, cell lysates were thawed at 50C for approximately 30 min, qNPA probes were added, and samples were incubated at 95C for 10 min to begin the detection process by denaturing the target RNA, dissociating the duplexes and secondary structure hybridization. At the conclusion of the hybridization period, S1 nuclease reagent was added to each sample to digest all nonprotected nucleotides at 50C for 60-90 min. […]

| Compound | outcome | AC50 |
| --- | --- | --- |
| CCC(CC)Nc1c([N+](=O)[O-])cc(C)c(C)c1[N+](=O)[O-] | inactive | – |
| CCc1cccc(CC)c1N(COC)C(=O)CCl | inactive | – |
| CCOP(=S)(OCC)SCCSCC | inactive | – |
| COc1ccc(C(=CC(=O)N2CCOCC2)c2ccc(Cl)cc2)cc1OC | – | 31 µM (active) |
| CN(C)C(=O)Nc1cccc(C(F)(F)F)c1 | inactive | – |
| CCc1cnc(C2=NC(C)(C(C)C)C(=O)N2)c(C(=O)O)c1 (stereo not given) | inactive | – |
| CC(C)[C@H](C(=O)O[C@H](C#N)c1cccc(Oc2ccccc2)c1)c1ccc(Cl)cc1 | inactive | – |
| C=C(C)[C@H]1Cc2c(ccc3c2O[C@@H]2COc4cc(OC)c(OC)cc4[C@@H]2C3=O)O1 | inactive | – |
| CCCOc1nn(C(=O)NS(=O)(=O)c2ccccc2C(=O)OC)c(=O)n1C | inactive | – |
| CC1=NNC(=O)N(/N=C/c2cccnc2)C1 | inactive | – |
| Cc1nn(-c2cc(NS(C)(=O)=O)c(Cl)cc2Cl)c(=O)n1C(F)F | inactive | – |
| CSc1nc(NC(C)C)nc(NC(C)C)n1 | inactive | – |
| CC1(C(=O)Nc2ccc(O)c(Cl)c2Cl)CCCCC1 | inactive | – |
| CC[C@H](C)[C@H]1O[C@]2(C=C[C@@H]1C)C[C@@H]1C[C@@H](C/C=C(\C)[C@@H](O[C@H]3C[C@H](OC)[C@@H](O[C@H]4C[C@H](OC)[C@@H](NC)[C@H](C)O4)[C@H](C)O3)[C@@H](C)/C=C/C=C3\CO[C@@H]4[C@H](O)C(C)=C[C@@H](C(=O)O1)[C@]34O)O2 | inactive | – |
| COP(=O)(OC)C(O)C(Cl)(Cl)Cl (stereo not given) | inactive | – |
| CCCCN(CC)c1c([N+](=O)[O-])cc(C(F)(F)F)cc1[N+](=O)[O-] | inactive | – |
| CNC(=O)Oc1cccc2c1OC(C)(C)O2 | inactive | – |
| CCC(=NOC/C=C/Cl)C1=C(O)CC(C2CCOCC2)CC1=O (stereo not given) | inactive | – |
| CCOP(=O)(NC(C)C)Oc1ccc(SC)c(C)c1 (stereo not given) | inactive | – |
| C[Si](Cn1cncn1)(c1ccc(F)cc1)c1ccc(F)cc1 | – | 4.36 µM (active) |

| Compound | outcome | AC50 |
| --- | --- | --- |
| CN(C)NC(=O)CCC(=O)O | inactive | – |
| CCOP(=S)(OCC)OC(Cl)C(Cl)(Cl)Cl (stereo not given) | inactive | – |
| Nc1c(Cl)cc([N+](=O)[O-])cc1Cl | inactive | – |
| COP(=O)(NC(C)=O)SC (stereo not given) | inactive | – |
| Nc1nc(N)nc(NC2CC2)n1 | inactive | – |
| CCc1cccc(C)c1N(C(=O)CCl)C(C)COC (stereo not given) | inactive | – |
| FC(F)C(F)(F)OCC(Cn1cncn1)c1ccc(Cl)cc1Cl (stereo not given) | inactive | – |
| CCNc1nc(Cl)nc(NC(C)(C)C#N)n1 | inactive | – |
| O=c1ccc(=O)[nH][nH]1 | inactive | – |
| S=C1NCCN1 | inactive | – |
| CCCCOC(=O)[C@@H](C)Oc1ccc(Oc2ccc(C#N)cc2F)cc1 | inactive | – |
| CCOP(=S)(Oc1cnc(C(C)(C)C)nc1)OC(C)C (stereo not given) | – | 4.38 µM (active) |
| COP(=O)(OC)OC(Br)C(Cl)(Cl)Br (stereo not given) | inactive | – |
| CON=C(C(=O)OC)c1ccccc1CON=C(C)c1cccc(C(F)(F)F)c1 | inactive | – |
| CCCOCC(=Nc1ccc(Cl)cc1C(F)(F)F)n1ccnc1 | inactive | – |
| CC(Oc1cccc(Cl)c1)C(=O)O (stereo not given) | inactive | – |
| C#CCC1=C(C)C(OC(=O)C2C(C=C(C)C)C2(C)C)CC1=O (stereo not given) | inactive | – |
| C#CC(C)(C)NC(=O)c1cc(Cl)cc(Cl)c1 | inactive | – |
| CC(=NC#N)N(C)Cc1ccc(Cl)nc1 | inactive | – |
| CC(COc1ccc(Oc2ccccc2)cc1)Oc1ccccn1 (stereo not given) | inactive | – |
